In this assay the target is furin, P09958. In words: furin cleavage Z-score vs untreated control; higher = more cleavage, active = 3.5 or more, inactive = 1 or less, 8 variable residues between constant flanks. An outline of the steps: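 Magnetic beads held 8-mer peptides by the N-terminus, each fused to a cDNA oligonucleotide, and purified furin was added for 7.5, 15 or 30 min. Released DNA was sequenced after PCR adapter tagging. The cleavage Z-score is the log count relative to furin-free reactions, lowess-adjusted and divided by median absolute deviation.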

Some of the results follow. The true hit rate is not given.
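Also: purified furin at 1:10 enzyme:substrate in 50 mM HEPES pH 7.5.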

Sequence of furin, P09958 (P09958 whole entry, the tested form may be a part): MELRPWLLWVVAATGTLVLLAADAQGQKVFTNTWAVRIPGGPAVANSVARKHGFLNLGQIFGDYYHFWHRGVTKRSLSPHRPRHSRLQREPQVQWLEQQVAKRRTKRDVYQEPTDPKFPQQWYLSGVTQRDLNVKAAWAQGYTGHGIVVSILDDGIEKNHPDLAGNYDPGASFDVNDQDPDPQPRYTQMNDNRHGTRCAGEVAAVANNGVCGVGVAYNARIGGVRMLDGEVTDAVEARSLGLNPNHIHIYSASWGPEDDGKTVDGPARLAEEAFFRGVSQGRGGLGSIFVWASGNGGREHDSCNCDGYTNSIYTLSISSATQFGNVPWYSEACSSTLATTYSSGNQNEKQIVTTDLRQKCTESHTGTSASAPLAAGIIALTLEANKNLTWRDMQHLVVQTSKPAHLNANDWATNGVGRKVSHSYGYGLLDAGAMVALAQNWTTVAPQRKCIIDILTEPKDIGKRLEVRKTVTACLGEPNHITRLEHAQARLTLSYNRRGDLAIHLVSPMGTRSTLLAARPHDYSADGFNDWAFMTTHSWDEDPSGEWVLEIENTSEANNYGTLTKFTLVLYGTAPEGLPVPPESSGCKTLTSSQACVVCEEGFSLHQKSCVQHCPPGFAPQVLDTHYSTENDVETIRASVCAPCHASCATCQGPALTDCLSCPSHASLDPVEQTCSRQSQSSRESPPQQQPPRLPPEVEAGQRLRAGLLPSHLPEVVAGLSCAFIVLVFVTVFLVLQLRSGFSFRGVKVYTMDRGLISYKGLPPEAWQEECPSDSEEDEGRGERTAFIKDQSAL

As for CAQEMEECSQAGNASASA [HC1802], the “furin cleavage Z-score” value was -0.772 (inactive) (7.5 min), 0.513 (inactive) (15 min) and -1.67 (inactive) (30 min).

Take CAVVCCSMGYAGNASASA [HC2076]: the “furin cleavage Z-score” value by setting is: (7.5 min) -1.88 (inactive); (15 min) -0.775 (inactive); (30 min) -0.0504 (inactive).

In the case of CAVVECSMSYAGNASASA [HC2032], the “furin cleavage Z-score” value is, setting by setting: (7.5 min) -0.21 (inactive); (15 min) -0.185 (inactive); (30 min) 0.282 (inactive).

As for CAYYRGLDVSAGNASASA [HC869], the “furin cleavage Z-score” value is 0.136 (inactive) (7.5 min), -0.206 (inactive) (15 min) and -0.42 (inactive) (30 min).

Take CARLFRGLDSAGNASASA [FS-2430]: the “furin cleavage Z-score” value by setting is: (7.5 min) -0.523 (inactive); (15 min) -0.794 (inactive); (30 min) 0.531 (inactive).

Consider CAVRVQGLLRAGNASASA [HC617], for which the “furin cleavage Z-score” value by setting is: (7.5 min) -0.956 (inactive); (15 min) -0.879 (inactive); (30 min) -0.866 (inactive).

Turning to CARLSRGTRPAGNASASA [FS-1748], the “furin cleavage Z-score” value by setting is: (7.5 min) 1.1; (15 min) 0.607 (inactive); (30 min) 1.39.

For the sequence CATLSTALAEAGNASASA [HC1330], the “furin cleavage Z-score” value was -0.432 (inactive) (7.5 min), -1.49 (inactive) (15 min) and -1.25 (inactive) (30 min).

CAALSRGKREAGNASASA [FS-1584]: the “furin cleavage Z-score” value (7.5 min) was 11.2 (active), the “furin cleavage Z-score” value (15 min) is 11.6 (active) and the “furin cleavage Z-score” value (30 min) is 8.56 (active).

For the sequence CAVRFRGKREAGNASASA [FS-514], the “furin cleavage Z-score” value is 11.2 (active) (7.5 min), 9.46 (active) (15 min) and 7.95 (active) (30 min).

As for CAMEECSQWLAGNASASA [HC1748], the “furin cleavage Z-score” value was 1.29 (7.5 min), 1.35 (15 min) and -0.383 (inactive) (30 min).

As for CAQEMGGNITAGNASASA [HC1278], the “furin cleavage Z-score” value by setting is: (7.5 min) 0.989 (inactive); (15 min) 0.052 (inactive); (30 min) 0.798 (inactive).

On to CAANGSGPDQAGNASASA [HC398], for which the “furin cleavage Z-score” value (7.5 min) was -0.135 (inactive), the “furin cleavage Z-score” value (15 min) is -1.15 (inactive) and the “furin cleavage Z-score” value (30 min) was 0.257 (inactive).

In the case of CAEVCCSMSYAGNASASA [HC1992], the “furin cleavage Z-score” value is 0.759 (inactive) (7.5 min), 0.26 (inactive) (15 min) and 0.528 (inactive) (30 min).

In the case of CARRRRCVGLAGNASASA [FS-2403], the “furin cleavage Z-score” value by setting is: (7.5 min) 2.54; (15 min) 1.19; (30 min) 5.18 (active).

Consider CAAAIGSVGLAGNASASA [HC1079], for which the “furin cleavage Z-score” value (7.5 min) is -0.425 (inactive), the “furin cleavage Z-score” value (15 min) was -0.896 (inactive) and the “furin cleavage Z-score” value (30 min) is -0.452 (inactive).

In the case of CARRRRSVQLAGNASASA [FS-1789], the “furin cleavage Z-score” value is 1.43 (7.5 min), 0.51 (inactive) (15 min) and 2.7 (30 min).

In the case of CARRRRDVVTAGNASASA [FS-2232], the “furin cleavage Z-score” value is 11.1 (active) (7.5 min), 11.8 (active) (15 min) and 8.98 (active) (30 min).

For CARTMRSSAGAGNASASA [FS-2831], the “furin cleavage Z-score” value by setting is: (7.5 min) 0.517 (inactive); (15 min) -0.365 (inactive); (30 min) 0.495 (inactive).

Turning to CARRRRLVWTAGNASASA [FS-2079], the “furin cleavage Z-score” value by setting is: (7.5 min) -0.712 (inactive); (15 min) 0.718 (inactive); (30 min) 2.58.

For the sequence CARRRRAVGLAGNASASA [FS-2595], the “furin cleavage Z-score” value (7.5 min) was 3.99 (active), the “furin cleavage Z-score” value (15 min) was 4.72 (active) and the “furin cleavage Z-score” value (30 min) is 5.23 (active).

Regarding CARTMRSVGLAGNASASA [FS-1936], the “furin cleavage Z-score” value reads like this: (7.5 min) 5.41 (active); (15 min) 6.11 (active); (30 min) 5.7 (active).

For the sequence CAADVVCCSMAGNASASA [HC2103], the “furin cleavage Z-score” value (7.5 min) stood at 1.06, the “furin cleavage Z-score” value (15 min) was 0.666 (inactive) and the “furin cleavage Z-score” value (30 min) is 0.566 (inactive).

Turning to CATLVFDITKAGNASASA [HC602], the “furin cleavage Z-score” value was 1.27 (7.5 min), 0.292 (inactive) (15 min) and -0.917 (inactive) (30 min).

On to CALITWGADTAGNASASA [HC652], for which the “furin cleavage Z-score” value is, setting by setting: (7.5 min) 0.62 (inactive); (15 min) 1.26; (30 min) -1.35 (inactive).

As for CAQLSAPSLKAGNASASA [HC1263], the “furin cleavage Z-score” value is, setting by setting: (7.5 min) 1.12; (15 min) 0.729 (inactive); (30 min) -0.193 (inactive).

With CARSVRPVEFAGNASASA [FS-3100], the “furin cleavage Z-score” value runs as follows: (7.5 min) -0.873 (inactive); (15 min) -2.07 (inactive); (30 min) -1.68 (inactive).

Turning to CAVYRRSLGKAGNASASA [FS-2202], the “furin cleavage Z-score” value (7.5 min) is -0.0765 (inactive), the “furin cleavage Z-score” value (15 min) is -0.584 (inactive) and the “furin cleavage Z-score” value (30 min) is -0.11 (inactive).

For the sequence CARGRRSLEFAGNASASA [FS-1952], the “furin cleavage Z-score” value was 4.88 (active) (7.5 min), 7.64 (active) (15 min) and 7.06 (active) (30 min).

As to CARGRRSLGSAGNASASA [FS-1713], the “furin cleavage Z-score” value (7.5 min) is 7.83 (active), the “furin cleavage Z-score” value (15 min) was 9.89 (active) and the “furin cleavage Z-score” value (30 min) is 8.32 (active).

With CAMEECSAHLAGNASASA [HC1723], the “furin cleavage Z-score” value was 1.16 (7.5 min), 1.94 (15 min) and 0.224 (inactive) (30 min).

With CAANHDSPDAAGNASASA [HC1269], the “furin cleavage Z-score” value is -0.381 (inactive) (7.5 min), 0.0398 (inactive) (15 min) and -1.93 (inactive) (30 min).

Turning to CAEVVTWTWVAGNASASA [HC147], the “furin cleavage Z-score” value runs as follows: (7.5 min) 0.828 (inactive); (15 min) 0.782 (inactive); (30 min) -0.799 (inactive).

Turning to CAESRRLPRSAGNASASA [FS-1321], the “furin cleavage Z-score” value was 4.7 (active) (7.5 min), 3.1 (15 min) and 2.83 (30 min).

For the sequence CANLGRLYRSAGNASASA [FS-1546], the “furin cleavage Z-score” value reads like this: (7.5 min) 1.72; (15 min) 0.0213 (inactive); (30 min) 0.362 (inactive).

Take CAKQRRLPRSAGNASASA [FS-678]: the “furin cleavage Z-score” value (7.5 min) was 5.31 (active), the “furin cleavage Z-score” value (15 min) was 3.74 (active) and the “furin cleavage Z-score” value (30 min) worked out at 3.02.

Regarding CAAPARWPRSAGNASASA [FS-974], the “furin cleavage Z-score” value is, setting by setting: (7.5 min) 8.41 (active); (15 min) 5.86 (active); (30 min) 6.73 (active).

CAAEGWWARSAGNASASA [FS-394]: the “furin cleavage Z-score” value is 0.0718 (inactive) (7.5 min), 0.063 (inactive) (15 min) and -0.127 (inactive) (30 min).

With CAESSRLLRSAGNASASA [FS-994], the “furin cleavage Z-score” value was -0.56 (inactive) (7.5 min), -0.471 (inactive) (15 min) and -0.146 (inactive) (30 min).

In the case of CAAPQRLPRSAGNASASA [FS-1305], the “furin cleavage Z-score” value is, setting by setting: (7.5 min) 5.56 (active); (15 min) 4.41 (active); (30 min) 3.78 (active).

For CATPGCVPCVAGNASASA [HC272], the “furin cleavage Z-score” value (7.5 min) is -0.91 (inactive), the “furin cleavage Z-score” value (15 min) is 0.456 (inactive) and the “furin cleavage Z-score” value (30 min) was 0.199 (inactive).

For the sequence CAILNRPKRYAGNASASA [FS-666], the “furin cleavage Z-score” value (7.5 min) is 4.17 (active), the “furin cleavage Z-score” value (15 min) is 4.91 (active) and the “furin cleavage Z-score” value (30 min) is 4.53 (active).

In the case of CAHHQRPKRYAGNASASA [FS-792], the “furin cleavage Z-score” value is, setting by setting: (7.5 min) 8.28 (active); (15 min) 9.17 (active); (30 min) 7.59 (active).

For the origin of these results see the supplement of paper PMC3545927.
